Experimental data published in PubChem BioAssay AID1159580 (chemical genetic matrix, 2015).
The campaign covered roughly 5,500 compounds. About 2,000 (36%) were called active. About 18% were inconclusive and are not listed. No stated cut-off is given here; in the data, active means normalized growth mostly below about 0.91 (no sharp cut-off); inconclusive means no clear call, values can overlap the other calls; inactive means mostly above about 0.92. Some of the results follow.

Assay: chemical genetic growth profiling, strain panel (AID 1159580);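 further: tested at 20 µM; growth read once vehicle control cultures reached saturation at 30 °C; 1 = growth at the plate median or of vehicle wells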
Conditions: S. cerevisiae deletion strains, growth OD

Measured: normalized growth

COc1c(-c2coc3cc4c(cc3c2=O)CC(OC(C)=O)C(C)(C)O4)ccc2c1C=CC(C)(C)O2 (stereo not given)
inactive: locus YAL021C, strain ccr4, stronger effect = lower value 1.01 | locus YAL026C, strain drs2, stronger effect = lower value 1.04 | locus YAL030W, strain snc1, stronger effect = lower value 1.03 | locus YBL061C, strain skt5, stronger effect = lower value 1.02 | locus YBR009C, strain hhf1, stronger effect = lower value 1.02 | locus YBR023C, strain chs3, stronger effect = lower value 1.03 | locus YBR171W, strain sec66, stronger effect = lower value 1.05 | locus YBR231C, strain swc5, stronger effect = lower value 1.05 | locus YBR279W, strain paf1, stronger effect = lower value 1.03 | locus YCL011C, strain gbp2, stronger effect = lower value 1.04 | locus YCL016C, strain dcc1, stronger effect = lower value 1.03 | locus YCL061C, strain MRC1, stronger effect = lower value 1.03 | locus YCL069W, strain vba3, stronger effect = lower value 1.04 | locus YCR088W, strain abp1, stronger effect = lower value 1.04 | locus YDL005C, strain med2, stronger effect = lower value 1.04 | locus YDL040C, strain nat1, stronger effect = lower value 1.03 | locus YDR001C, strain nth1, stronger effect = lower value 1.03 | locus YDR069C, strain doa4, stronger effect = lower value 1.03 | locus YDR137W, strain rgp1, stronger effect = lower value 1.08 | locus YDR159W, strain sac3, stronger effect = lower value 1.05 | locus YDR195W, strain ref2 1.05 | locus YDR297W, strain sur2, stronger effect = lower value 1.03 | locus YDR334W, strain swr1, stronger effect = lower value 1.03 | locus YDR335W, strain msn5, stronger effect = lower value 1.03 | locus YDR392W, strain spt3, stronger effect = lower value 0.945 | locus YEL003W, strain gim4, stronger effect = lower value 1.03 | locus YEL037C, strain rad23, stronger effect = lower value 1.02 | locus YEL061C, strain CIN8 (second series), stronger effect = lower value 1.04 | locus YER015W, strain faa2, stronger effect = lower value 1.03 | locus YER016W, strain bim1, stronger effect = lower value 1.03 | locus YER111C, strain swi4, stronger effect = lower value 1.02 | locus YER155C, strain BEM2 (second series), stronger effect = lower value 1.03 | locus YFR010W, strain ubp6, stronger effect = lower value 1.03 | locus YGL167C, strain pmr1, stronger effect = lower value 1.03 | locus YGL173C, strain kem1, stronger effect = lower value 1.03 | locus YGL227W, strain vid30, stronger effect = lower value 1.04 | locus YGL240W, strain doc1, stronger effect = lower value 1.03 | locus YGL253W, strain hxk2, stronger effect = lower value 1.04 | locus YHR013C, strain ard1, stronger effect = lower value 1.03 | locus YHR027C, strain rpn1, stronger effect = lower value 1.02 | locus YHR030C, strain SLT2, stronger effect = lower value 0.961 | locus YHR079C, strain IRE1, stronger effect = lower value 0.947 | locus YHR142W, strain chs7, stronger effect = lower value 1.05 | locus YJL092W, strain hpr5, stronger effect = lower value 1.04 | locus YJL095W, strain BCK1 (second series), stronger effect = lower value 1.03 | locus YJL095W, strain BCK1, stronger effect = lower value 0.973 | locus YJL115W, strain asf1, stronger effect = lower value 1.04 | locus YJL129C, strain trk1, stronger effect = lower value 1.06 | locus YJL154C, strain vps35, stronger effect = lower value 1.03 | locus YJL164C, strain tpk1, stronger effect = lower value 1.03 | locus YJL166W, strain qcr8, stronger effect = lower value 1.03 | locus YJL187C, strain SWE1, stronger effect = lower value 1.02 | locus YJR066W, strain TOR1, stronger effect = lower value 0.973 | locus YKL160W, strain elf1, stronger effect = lower value 1.04 | locus YKR026C, strain gcn3, stronger effect = lower value 1.04 | locus YKR091W, strain srl3, stronger effect = lower value 1.02 | locus YLL001W, strain dnm1, stronger effect = lower value 1.03 | locus YLL026W, stronger effect = lower value 1.02 | locus YLL041C, strain sdh2, stronger effect = lower value 1.02 | locus YLR027C, strain aat2, stronger effect = lower value 1.03 | locus YLR113W, strain HOG1, stronger effect = lower value 0.934 | locus YLR221C, strain rsa3, stronger effect = lower value 1.03 | locus YLR258W, strain gsy2, stronger effect = lower value 1.03 | locus YLR262C, strain YPT6 (second series), stronger effect = lower value 1.07 | locus YLR320W, strain mms22, stronger effect = lower value 1.03 | locus YLR342W, strain FKS1, stronger effect = lower value 1.03 | locus YLR357W, strain rsc2, stronger effect = lower value 1.04 | locus YLR370C, strain arc18, stronger effect = lower value 1.03 | locus YLR384C, strain iki3, stronger effect = lower value 1.02 | locus YML120C, strain ndi1, stronger effect = lower value 1.03 | locus YMR058W, strain fet3, stronger effect = lower value 1.04 | locus YMR125W, strain sto1, stronger effect = lower value 1.03 | locus YMR129W, stronger effect = lower value 1.03 | locus YMR205C, strain PFK2, stronger effect = lower value 1.04 | locus YMR231W, strain pep5, stronger effect = lower value 1.03 | locus YNL071W, strain lat1, stronger effect = lower value 1.03 | locus YNL183C, strain NPR1, stronger effect = lower value 0.925 | locus YNL209W, strain ssb2, stronger effect = lower value 1.03 | locus YNL248C, strain rpa49, stronger effect = lower value 1.03 | locus YNL322C, strain KRE1 (second series), stronger effect = lower value 1.02 | locus YNR049C, strain mso1, stronger effect = lower value 1.03 | locus YOR001W, strain rrp6, stronger effect = lower value 1.02 | locus YOR070C, strain gyp1, stronger effect = lower value 1.02 | locus YOR080W, strain dia2, stronger effect = lower value 1.02 | locus YOR083W, strain WHI5, stronger effect = lower value 1.03 | locus YOR106W, strain vam3, stronger effect = lower value 1.06 | locus YOR231W, strain MKK1, stronger effect = lower value 0.957 | locus YOR265W, strain rbl2, stronger effect = lower value 1.02 | locus YOR270C, strain vph1, stronger effect = lower value 1.03 | locus YOR290C, strain snf2, stronger effect = lower value 0.999 | locus YPL051W, strain arl3, stronger effect = lower value 1.03 | locus YPL078C, strain atp4, stronger effect = lower value 1.04 | locus YPL106C, strain sse1, stronger effect = lower value 1.05 | locus YPL240C, strain hsp82, stronger effect = lower value 1.02 | locus YPL256C, strain CLN2, stronger effect = lower value 0.958
